Source: PubChem BioAssay AID1159580 (chemical genetic matrix, 2015)
Several values for one entry are separate records, joined by “and”; a condition that tells them apart may be missing. Equal values may be shown once. About 2,000 (36%) of roughly 5,500 compounds were called active. About 18% were inconclusive and are not listed. Rule as the data show it: active = normalized growth mostly below about 0.91 (no sharp cut-off); inconclusive = no clear call, values can overlap the other calls; inactive = mostly above about 0.92. This is one part of the list.

Experiment: chemical genetic growth profiling, strain panel (AID 1159580);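 also: tested at 20 µM; growth read once vehicle control cultures reached saturation at 30 °C; 1 = growth at the plate median or of vehicle wells; lower values mean less growth of the strain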
Settings: growth OD

Measured: normalized growth

CC(=O)OC/C=C(C)/C=C/C=C(C)/C=C/C1=C(C)CCCC1(C)C
inactive: S. cerevisiae deletion strains, locus YAL013W, strain DEP1, hits give low values 1.02 | S. cerevisiae deletion strains, locus YBR021W, strain FUR4, hits give low values 1.03 | S. cerevisiae deletion strains, locus YBR229C, strain ROT2, hits give low values 1.02 | S. cerevisiae deletion strains, locus YCL029C, strain bik1, hits give low values 1 | S. cerevisiae deletion strains, locus YDL035C, strain GPR1, hits give low values 1.01 | S. cerevisiae deletion strains, locus YDL074C, strain BRE1, hits give low values 1.03 | S. cerevisiae deletion strains, locus YDL101C, strain DUN1, hits give low values 1.03 | S. cerevisiae deletion strains, locus YDL134C, strain PPH21, hits give low values 1 | S. cerevisiae deletion strains, locus YDL185W, strain tfp1, hits give low values 0.992 | S. cerevisiae deletion strains, locus YDL192W, strain arf1, hits give low values 0.994 | S. cerevisiae deletion strains, locus YDR101C, strain arx1, hits give low values 0.988 | S. cerevisiae deletion strains, locus YDR150W, strain NUM1, hits give low values 1.01 | S. cerevisiae deletion strains, locus YDR162C, strain NBP2, hits give low values 1.01 | S. cerevisiae deletion strains, locus YDR318W, strain mcm21, hits give low values 1 | S. cerevisiae deletion strains, locus YDR388W, hits give low values 0.994 | S. cerevisiae deletion strains, locus YDR502C, strain sam2, hits give low values 0.996 | S. cerevisiae deletion strains, locus YEL061C, strain CIN8, hits give low values 1.02 | S. cerevisiae deletion strains, locus YER110C, hits give low values 0.992 | S. cerevisiae deletion strains, locus YER155C, strain BEM2, hits give low values 1.02 | S. cerevisiae deletion strains, locus YER167W, strain BCK2, hits give low values 1.02 | S. cerevisiae deletion strains, locus YGL078C, strain dbp3, hits give low values 0.982 | S. cerevisiae deletion strains, locus YGL086W, strain mad1, hits give low values 1 | S. cerevisiae deletion strains, locus YGL248W, strain PDE1, hits give low values 1.03 | S. cerevisiae deletion strains, locus YGR078C, strain PAC10, hits give low values 1.04 | S. cerevisiae deletion strains, locus YGR135W, strain pre9, hits give low values 0.984 | S. cerevisiae deletion strains, locus YGR252W, strain gcn5, hits give low values 0.982 | S. cerevisiae deletion strains, locus YHR030C, strain SLT2, hits give low values 1.02 and 1.06 | S. cerevisiae deletion strains, locus YHR079C, strain IRE1 (second series), hits give low values 1 | S. cerevisiae deletion strains, locus YHR079C, strain IRE1, hits give low values 1.06 | S. cerevisiae deletion strains, locus YHR094C, strain hxt1, hits give low values 0.991 | S. cerevisiae deletion strains, locus YHR129C, strain ARP1, hits give low values 1.02 | S. cerevisiae deletion strains, locus YHR200W, strain rpn10, hits give low values 0.999 | S. cerevisiae deletion strains, locus YIL066C, strain RNR3, hits give low values 1.02 | S. cerevisiae deletion strains, locus YIL073C, strain SPO22, hits give low values 1.02 | S. cerevisiae deletion strains, locus YIL125W, strain kgd1, hits give low values 0.992 | S. cerevisiae deletion strains, locus YIR030C, strain dcg1, hits give low values 0.994 | S. cerevisiae deletion strains, locus YJL095W, strain BCK1, hits give low values 1.05 and 1.04 | S. cerevisiae deletion strains, locus YJL134W, strain LCB3, hits give low values 1.02 | S. cerevisiae deletion strains, locus YJL168C, strain set2, hits give low values 0.999 | S. cerevisiae deletion strains, locus YJL187C, strain SWE1 (second series), hits give low values 1.02 | S. cerevisiae deletion strains, locus YJR043C, strain POL32, hits give low values 1.02 | S. cerevisiae deletion strains, locus YJR066W, strain TOR1, hits give low values 0.959 | S. cerevisiae deletion strains, locus YJR075W, strain HOC1, hits give low values 1.03 | S. cerevisiae deletion strains, locus YKL009W, strain mrt4, hits give low values 1.01 | S. cerevisiae deletion strains, locus YKL068W, hits give low values 1 | S. cerevisiae deletion strains, locus YKL085W, strain MDH1 (second series), hits give low values 0.993 | S. cerevisiae deletion strains, locus YKL085W, strain MDH1, hits give low values 0.993 | S. cerevisiae deletion strains, locus YKL190W, strain CNB1, hits give low values 1.01 | S. cerevisiae deletion strains, locus YKR001C, strain vps1, hits give low values 0.999 | S. cerevisiae deletion strains, locus YLR039C, strain RIC1, hits give low values 1.05 | S. cerevisiae deletion strains, locus YLR058C, strain SHM2, hits give low values 1.01 | S. cerevisiae deletion strains, locus YLR102C, strain apc9, hits give low values 1 | S. cerevisiae deletion strains, locus YLR113W, strain HOG1, hits give low values 0.981 | S. cerevisiae deletion strains, locus YLR262C, strain YPT6, hits give low values 1.03 | S. cerevisiae deletion strains, locus YLR268W, strain sec22, hits give low values 1.01 | S. cerevisiae deletion strains, locus YLR330W, strain CHS5, hits give low values 1.02 | S. cerevisiae deletion strains, locus YLR342W, strain FKS1 (second series), hits give low values 0.986 | S. cerevisiae deletion strains, locus YLR371W, strain rom2, hits give low values 1 | S. cerevisiae deletion strains, locus YLR418C, strain cdc73, hits give low values 0.986 | S. cerevisiae deletion strains, locus YML016C, strain PPZ1, hits give low values 1.01 | S. cerevisiae deletion strains, locus YML032C, strain rad52, hits give low values 0.998 | S. cerevisiae deletion strains, locus YML124C, strain tub3, hits give low values 0.999 | S. cerevisiae deletion strains, locus YMR078C, strain ctf18, hits give low values 1.01 | S. cerevisiae deletion strains, locus YMR223W, strain ubp8, hits give low values 1.01 | S. cerevisiae deletion strains, locus YMR307W, strain GAS1, hits give low values 0.898 | S. cerevisiae deletion strains, locus YNL067W, strain RPL9B, hits give low values 1.03 | S. cerevisiae deletion strains, locus YNL183C, strain NPR1, hits give low values 0.953 | S. cerevisiae deletion strains, locus YNL233W, strain BNI4, hits give low values 1.05 | S. cerevisiae deletion strains, locus YNL250W, strain rad50, hits give low values 0.989 | S. cerevisiae deletion strains, locus YNL271C, strain bni1, hits give low values 0.988 | S. cerevisiae deletion strains, locus YNL298W, strain CLA4, hits give low values 0.981 | S. cerevisiae deletion strains, locus YNL307C, strain MCK1, hits give low values 1 | S. cerevisiae deletion strains, locus YNL322C, strain KRE1, hits give low values 1.02 | S. cerevisiae deletion strains, locus YNR052C, strain pop2, hits give low values 0.996 | S. cerevisiae deletion strains, locus YOL006C, strain TOP1, hits give low values 1.06 | S. cerevisiae deletion strains, locus YOL012C, strain htz1 1.19 | S. cerevisiae deletion strains, locus YOL147C, strain pex11, hits give low values 0.997 | S. cerevisiae deletion strains, locus YOR061W, strain CKA2, hits give low values 1.01 | S. cerevisiae deletion strains, locus YOR069W, strain VPS5, hits give low values 1.02 | S. cerevisiae deletion strains, locus YOR136W, strain idh2, hits give low values 1 | S. cerevisiae deletion strains, locus YOR144C, strain elg1, hits give low values 0.998 | S. cerevisiae deletion strains, locus YOR184W, strain ser1, hits give low values 0.998 | S. cerevisiae deletion strains, locus YOR231W, strain MKK1, hits give low values 1.04 | S. cerevisiae deletion strains, locus YOR316C, strain cot1, hits give low values 0.999 | S. cerevisiae deletion strains, locus YPL241C, strain CIN2, hits give low values 1.01 | S. cerevisiae deletion strains, locus YPL256C, strain CLN2, hits give low values 1.08 | S. cerevisiae deletion strains, locus YPR119W, strain clb2, hits give low values 1 | S. cerevisiae deletion strains, locus YPR141C, strain kar3, hits give low values 0.992 | S. cerevisiae deletion strains, locus YPR163C, strain tif3, hits give low values 0.994 | S. cerevisiae deletion strains, locus YPR167C, strain met16, hits give low values 1 | S. cerevisiae deletion strains, strain wtn01, hits give low values 0.995 | S. cerevisiae strains, strain wild type, hits give low values 1.02
